Measurements taken from PubChem BioAssay AID686933 (National Center for Advancing Translational Sciences (NCATS), 2013).
Results filed as inconclusive are left out. Unmarked numbers belong to inactive results. The source made the active and inactive calls. Calls come from the whole dose curve; as a rule, active = well fitted inhibition curve with a large enough effect; inconclusive = small, poorly fitted or top-dose-only effect; inactive = flat fitted curve, though single readings scatter.

target: Luciferin 4-monooxygenase (Photinus pyralis) (UniProt P08659); experiment: qHTS screen for small molecules that inhibit ELG1-dependent DNA repair: SAR in Biochemical Luciferin Assay; conditions: purified firefly luciferase, luciferin luminescence counter-screen; series mostly up to 57.5 µM; activity change, negative = inhibition: at the top concentration
Text: Cancer cells divide rapidly compared to normal cells in the body. During cell division, cancer cells need to duplicate their genome by DNA replication. The failure of genome duplication leads to cancer cells' death. Therefore, inhibitors of DNA replication could specifically kill cancer cells. Based on this concept, many chemotherapeutic agents were developed and have been used to treat cancer patients. However, there are a limited number of agents available in the clinical setting, and some of those that do exist have low efficacy and severe side effects. Therefore, if we can find the compounds that effectively block DNA replication either by directly damaging DNA or by inhibiting other cellular mechanisms, the options for cancer treatment will be broadened. With this in mind, we developed a quantitative high-throughput ELG1-luciferase reporter gene assay. Small molecules that specifically block ELG1 function in response to DNA damage can be identified by monitoring the suppression of luciferase activity. Since ELG1 defines a pathway for repairing DNA damage, agents blocking ELG1 function can be used to sensitize cancer cells to chemotherapeutic agents whose mechanism of action involves the induction of DNA damage. This counter assay is a luciferase assay, that following treatment with putative ELG1 antagonists, aims to eliminate luciferase enhancers/inhibitors. NIH Molecular Libraries Probe Production Network [MLPCN] NIH Chemical Genomics Center [NCGC] MLPCN Grant: R03 MH092164 Assay Provider: Kyungjae Myung, NHGRI, NIH
3 uL of substrate reagent will be pipetted into each well in 1536-well white, solid-bottom plates using a FRD dispenser, followed by addition of 23 nL of DMSO or compounds by pintool. After compound addition, 1 µL of luciferase will be added into the wells. The plates will be read in a ViewLux CCD-based plate reader.

| SMILES | activity change, negative = inhibition [%] | Potency |
| --- | --- | --- |
| O=C(COc1ccccc1F)Nc1ccc(-c2nc3ccccc3s2)cc1 | -25.4 | – |
| CC(/C=C/C(=O)NO)=C\[C@@H](C)C(=O)c1ccc(N(C)C)cc1 | -28.1 | – |
| c1cncc(CNc2ncnc3ccc(-c4ccoc4)cc23)c1 | -6.33 | – |
| O=c1[nH]c(-c2ccc(-c3cccc(Cl)c3)o2)nc2ccccc12 | – | 0.461 µM (active) |
| CN(Cc1ccco1)c1ncnc2ccc(-c3cccc(Cl)c3)cc12 | -10.7 | – |
| COc1ccc(C2=Nn3c(nnc3-c3ccccc3OC)SC2)cc1OC | 6.27 | – |
| OCC1OC(n2cnc3c(=S)nc[nH]c32)C(O)C1O (stereo not given) | 4.5 | – |
| COc1ccc(OC)c(-c2nnc3n2N=C(c2ccc(OC)c(OC)c2)CS3)c1 | 4.84 | – |
| N#Cc1ccc(-c2ccc(-c3nc4ccccc4c(=O)[nH]3)o2)cc1 | 0.924 | – |
| Cc1nc(Nc2nc3ccccc3o2)nc2c1CCCC2 | – | 0.651 µM (active) |
| CN(C)c1cccc(-c2ccnc(N3CCC(C(N)=O)CC3)n2)c1 | – | 16.4 µM (active) |
| CS[C@@H]1SC[C@H]2C(=O)N(C)C(C(C)C)C(=O)OC[C@@H](NC(=O)c3cnc4ccccc4n3)C(=O)N[C@@H](C)C(=O)N(C)[C@H]1C(=O)N(C)C(C(C)C)C(=O)OC[C@@H](NC(=O)c1cnc3ccccc3n1)C(=O)N[C@@H](C)C(=O)N2C (stereo not given in full) | -3.21 | – |
| COc1cc2c(cc1OC)C1C(=O)c3c(O)cc4c(c3OC1CO2)C=CC(C)(C)O4 (stereo not given) | -5.2 | – |
| Cc1csc(CNc2ncnc3ccc(-c4ccoc4)cc23)c1 | -18.3 | – |
| O=C(Nc1ccccn1)c1sc2ccccc2c1Cl | – | 0.164 µM (active) |
